In the experiment the target is sn-1-specific diacylglycerol lipase ABHD11 (Mus musculus) (UniProt Q8K4F5). The experiment can be described thus: recombinant ABHD11 inhibition, late-stage follow-up, selectivity assay for DAGLb inhibitor project, biochemical, competitive gel ABPP, mouse, set 2 (AID 602312). Particulars: recombinant ABHD11 in HEK293T proteome, gel ABPP FP-Rh; series mostly up to 10 µM.

Activity calls are given as the source filed them.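 How the source made its calls: active means inhibition of at least 50% at 1 µM; inactive means inhibition below 50% at 1 µM.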

sn-1-specific diacylglycerol lipase ABHD11 (Mus musculus), sequence (Q8K4F5 whole entry, looked up): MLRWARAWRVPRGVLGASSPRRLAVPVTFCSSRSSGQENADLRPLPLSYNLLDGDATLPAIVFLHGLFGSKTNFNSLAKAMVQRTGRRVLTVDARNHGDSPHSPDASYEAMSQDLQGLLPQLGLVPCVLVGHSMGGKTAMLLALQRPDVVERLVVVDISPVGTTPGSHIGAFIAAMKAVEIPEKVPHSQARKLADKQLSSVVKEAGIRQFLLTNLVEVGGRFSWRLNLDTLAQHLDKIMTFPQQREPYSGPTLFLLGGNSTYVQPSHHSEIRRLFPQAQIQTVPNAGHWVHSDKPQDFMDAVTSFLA

Take `COc1ccc(-c2ccc(-c3cn(C(=O)N4CCCCC4c4ccccc4)nn3)cc2)cc1` (stereo unspecified): the outcome was inactive.

Source of the values: PubChem BioAssay AID602312 (The Scripps Research Institute Molecular Screening Center, 2012).
